In the library only some 2.9% were active in any assay of this set; here they are far more common.
FID counter: fluorescent intercalator displacement, NS3 helicase counter-screen | DNA fluorescent intercalator displacement, fluorescence | inhibition, % at 7.9 µM | actives 0.17% (n = 290,000); in the data active = inhibition above about 37%;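 also: 0% = vehicle and 100% = reference compound; higher means more ethidium bromide displaced from hairpin DNA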
MEKK2 mut-MEK5: signal of MEK5 binding to mutant human MEKK2 PB1 domain; AID 1530; bead flow cytometry, Alexa488-MEK5 binding to MEKK2 mutant; percent response, % at 10 µM; actives 0.35% (n = 290,000); in the data active = percent response above about 24%, passing the limit was not always enough
MEKK2 WT-MEK5: raises or lowers MEK5 binding to wildtype human MEKK2 PB1 domain | AID 1531 | actives 1.1% (n = 290,000) | bead flow cytometry, Alexa488-MEK5 binding to MEKK2 WT; actives lie on both sides | Q9Y2U5 | binding response (% of control), % at 10 µM; in the data active = binding response below about 67% or above about 130%; inconclusive = no clear call, values can overlap the other calls; inactive = in between
dFosB activator: activators of mouse delta FosB homodimer | P13346 | purified delta FosB, TAMRA-CDK5 oligo fluorescence polarization; percent of positive-control signal above neutral wells | activation, % at 25 µM | actives 0.99% (n = 340,000) | AID 493131;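 active = mean activation above about 17%, with every replicate also reaching it, limit read from the data, passing the limit was not always enough; inconclusive = only one of the two conditions met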
Target sequence (P13346 whole entry, looked up): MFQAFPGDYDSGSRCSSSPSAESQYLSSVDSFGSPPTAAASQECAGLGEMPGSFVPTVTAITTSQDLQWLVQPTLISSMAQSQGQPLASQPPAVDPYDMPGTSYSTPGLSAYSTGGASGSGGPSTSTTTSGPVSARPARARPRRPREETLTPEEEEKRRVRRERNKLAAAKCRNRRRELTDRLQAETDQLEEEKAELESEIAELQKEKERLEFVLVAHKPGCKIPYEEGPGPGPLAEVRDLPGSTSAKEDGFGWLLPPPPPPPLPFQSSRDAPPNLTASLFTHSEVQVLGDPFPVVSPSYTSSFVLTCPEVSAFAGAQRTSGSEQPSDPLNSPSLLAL
MEKK3 PB1 HTS: modulators (inhibitors or enhancers) of MEK5 binding to human MEKK3 PB1 domain. AID 1529. actives 1.4% (n = 290,000). bead-based flow cytometry, Alexa488-MEK5 binding to MEKK3; actives lie on both sides; 0 = blocked by unlabeled MEK5, 100 = vehicle. Q99759. binding response (% of control), % at 10 µM;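 active = binding response more than 3 SD above or below the average of its plate-row segment, actives on both sides; inconclusive = wells at one plate position flagged as instrument error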;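 also: Alexa488 bead fluorescence after subtracting the streptavidin-only scavenger bead signal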
MEKK2wt confirm: raises or lowers MEK5 binding to wildtype human MEKK2, retest. shares compounds with MEKK3 PB1 HTS. bead flow cytometry, Alexa488-MEK5 binding to MEKK2 WT; actives lie on both sides. binding response (% of control), % at 10 µM. actives 2.4% (n = 5,900). AID 1892; in the data active = binding response below about 16% or above about 210%; inactive = in between
MEKK2mut-MEK5: signal of MEK5 binding to mutant human MEKK2, retest | shares compounds with MEKK3 PB1 HTS | bead flow cytometry, Alexa488-MEK5 binding to MEKK2 mutant | percent response, % at 10 µM | actives 2% (n = 5,900) | AID 1893; in the data active = percent response mostly above about 71%, no sharp cut-off; inactive = mostly below about 38%;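 also: higher means compound restores mutant binding toward wildtype level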
MEKK3 confirm: confirmation of inhibitors of MEK5 binding to human MEKK3. actives 1.8% (n = 5,900). binding response (% of control), % at 10 µM. shares compounds with MEKK3 PB1 HTS. bead flow cytometry, Alexa488-MEK5 binding to MEKK3; stronger effect = lower value;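 active = binding response below 72% of control, or above a set upper limit, though filed actives all read lower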;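 also: 100% = DMSO only wells and 0% = binding blocked by excess unlabeled MEK5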
* = called active by the depositor; ? = inconclusive; . = no result shown; [ ] = remark or other dose.

SMILES	FID counter	MEKK2 mut-MEK5	MEKK2 WT-MEK5	dFosB activator	MEKK3 PB1 HTS	MEKK2wt confirm	MEKK2mut-MEK5	MEKK3 confirm
O=C(CSc1n[nH]c(=O)n1Cc1ccco1)Nc1ccccc1	-4	23	123	.	128*	69	-12	90
COc1cc(-c2cc(O)c(-c3ccc4ccccc4n3)c(=O)[nH]2)cc(OC)c1OC	.	.	.	-19	.	.	.	.
CC(C)N(CC#CCC1(O)c2ccccc2-c2ccccc21)CCO	1	14	118	-4	116	.	.	.
O=C(Nc1ccc(C(=O)N2CCCCC2)cc1)C1CC1	.	.	.	-5	.	.	.	.
CCOC(=O)NC(=O)/C(N=Nc1cc(C)cc(C)c1)=C(\C)O	-6	1	103	3	97	.	.	.
COc1ccccc1CNC(=O)C1CCCN(S(=O)(=O)c2cccc3nonc23)C1 (stereo unspecified)	-16	1	106	-6	102	.	.	.
CCOC(=O)COn1c(=O)c(-c2cccs2)[n+]([O-])c2ccccc21	-1	-8	26*[inhibitor]	-10	15*[inhibitor]	102	4	102
CC(C)(C)c1ccc(C2(C)NC(=O)N(CC(=O)NC3CCS(=O)(=O)C3)C2=O)cc1 (stereo unspecified)	.	.	.	-7	.	.	.	.
CCn1c(SCC(=O)c2ccccc2)nc2sc3c(c2c1=O)CCN(C)C3	-2	29	124	-13	130*	104	0	104
CCn1nnnc1-c1ccc(OC)c(S(=O)(=O)NCCc2ccccc2)c1	-4	1	101	-3	45*[inhibitor]	101	-1	98
COc1ccc(CCN2CC(C(=O)N3CCCCCC3)CCC2=O)cc1 (stereo unspecified)	-25	7	111	-1	108	.	.	.
Cc1cccc(CSc2nnc(CCCCCNC(=O)OC(C)(C)C)o2)c1	-48	30	118	-1	138*	109	6	105
Cc1cccc(C(=O)NC(=S)Nc2ccc3[nH]c(=O)[nH]c3c2)c1	-2	1	96	13	103	.	.	.
CN(C)C(=O)/C(C#N)=C\c1cc(Br)c(Sc2ccc(Cl)cc2)o1	-1	2	105	-11	132*	103	4	103
COc1ccc(NC2CC(=O)N(c3ccc(C(=O)O)cc3)C2=O)cc1 (stereo unspecified)	-2	0	108	2	130*	97	5	102
CCOc1ccc(NC(=O)c2ccc(NC(=O)c3cn4c5c(c(N6CCN(C)CC6)c(F)cc5c3=O)OCC4C)cc2)cc1 (stereo unspecified)	7	-8	70	-5	45*[inhibitor]	181	40	85
Cc1cc(NC(=O)CSc2nccn2C)n(-c2ccccc2)n1	-2	2	97	-2	102	.	.	.
Cc1ccc(S(=O)(=O)Nc2ccc3c(c2)nc2n3CCN(Cc3ccccc3)C2)cc1	-17	1	71	5	92	.	.	.
COc1ccc(-c2cc(C(F)(F)F)nc(SCC(=O)Nc3sc4c(c3C#N)CCC4)n2)cc1	-2	1	97	-2	107	.	.	.
O=C(CC1C(=O)NCCN1Cc1c(F)cccc1Cl)NCCCOc1cccnc1 (stereo unspecified)	-24	-1	98	-6	99	.	.	.
CCC1CCCCN1CC(=O)Nc1cc(OC)c(OC)cc1C#N (stereo unspecified)	1	-7	98	4	101	.	.	.
O=S(=O)(NC1CC(NS(=O)(=O)OCC(Cl)(Cl)Cl)C2CCCCC12)OCC(Cl)(Cl)Cl (stereo unspecified)	-1	-3	93	8	104	.	.	.
COc1ccc(CNc2nc(-c3cccnc3)nn2C(C)=O)cc1	-13	-42	7.0*[inhibitor]	-2	5.0*[inhibitor]	107	2	106
CCOC(=O)c1ccc(NC(=O)CN2C(=O)C(CC)SC(CC)C2=O)cc1 (stereo unspecified)	-9	1	109	-11	148*	103	2	99
O=S(=O)(c1ccc(F)c(F)c1F)N1CCN(C(=S)NC2CC3CCC2C3)CC1 (stereo unspecified)	-6	-14	72	-1	64*[inhibitor]	99	1	95
SMILES	FID counter	MEKK2 mut-MEK5	MEKK2 WT-MEK5	dFosB activator	MEKK3 PB1 HTS	MEKK2wt confirm	MEKK2mut-MEK5	MEKK3 confirm
CC(C)N=C1NN=C(c2cccs2)C(CC(=O)O)S1 (stereo unspecified)	-10	0	104	1	101	.	.	.
CCN1/C(=C\c2ccc3cc(C)ccc3[n+]2CC)Sc2cc(C)c(C)cc21	-9	15	29*	1	44*[inhibitor]	15*[inhibitor]	-29	61*
C(#Cc1ccccc1)C[N+]1(CC#Cc2ccccc2)CCCC1	1	-1	96	-2	97	.	.	.
CCOC(=O)c1c(C)[nH]c(C)c1-c1ccccc1OC	-6	21	107	-6	111	.	.	.
O=Cc1cnc(N2CCN(Cc3ccccc3)CC2)s1	-12	-45	70	-6	68*[inhibitor]	117	12	101
Cc1ccc(N/C(CSC(N)=O)=N\S(=O)(=O)c2ccc(C)cc2)cc1	-8	6	121	-6	128*	98	-5	100
CCS(=O)(=O)N1N=C(c2cccc(NS(C)(=O)=O)c2)CC1c1ccccc1 (stereo unspecified)	-20	.	.	-23	.	.	.	.
CCN(C[C@H]1N[C@@](Cc2ccccc2)(C(=O)OC)[C@H]2C(=O)N(C)C(=O)[C@@H]12)C(=O)Nc1ccc(F)cc1	.	.	.	-2	.	.	.	.
COc1ccccc1OCCNC(=O)C1CC(=O)N(Cc2ccccc2)C1 (stereo unspecified)	.	.	.	-4	.	.	.	.
O=C(Nc1ccc(Cc2ccc(NC(=O)C3CC3)c(O)c2)cc1O)C1CC1	-5	6	119	0	127*	113	7	103
COc1ccc(S(=O)(=O)N2CCC(C(=O)NCCc3ccc4c(c3)OCO4)CC2)cc1	-21	-26	56	-11	48*[inhibitor]	106	-1	102
CC1CCN(Cc2c(O)ccc3c(=O)c(-c4nc5ccccc5s4)c(N)oc23)CC1	18	7	120	2	109	.	.	.
COc1cc(/C=N/NS(=O)(=O)c2ccc(C(C)(C)C)cc2)cc([N+](=O)[O-])c1O	-3	14	48*[inhibitor]	-7	96	98	1	106
COc1ccc(/C(C)=N/NC(=O)CNC(=O)COc2ccccc2)c(OC)c1	-30	-2	96	0	100	.	.	.
Cn1c(C(=O)N2CCN(C(=O)c3ccco3)CC2)cc2c(=O)n3ccccc3nc21	-10	6	129	2	138*	96	-5	97
CCN(C(=O)CSc1nnnn1-c1ccccc1)c1c(N)n(Cc2ccccc2)c(=O)[nH]c1=O	-20	0	99	6	67*[inhibitor]	105	7	108
CC(C)NC(=O)C(OC(=O)c1ccccc1)C(OC(=O)c1ccccc1)C(=O)O (stereo unspecified)	-5	6	117	4	123*	109	7	104
O=C(O)c1cc(S(=O)(=O)N2CCN(C(c3ccccc3)c3ccccc3)CC2)ccc1Cl	-8	11	100	-12	103	.	.	.
CCC(C)NCCCOc1c(C)cc(C)cc1Br (stereo unspecified)	25	1	111	-1	147*	109	4	103
